Bioassay records: PubChem, several laboratories
Sampled rows, rich in hits. Any-hit rate of the full collection: about 3.1%.
EBV LMP1 NFkB: reduces LMP1-driven NF-kappaB luciferase signal. inhibition, % at 12.5 µM. LMP1-induced NF-kappaB luciferase reporter cells, luminescence. AID 504558. hit rate 0.69% among 350,000; in the data active = inhibition above about 41%
EWS-Fli inh: inhibitors of EWS/Fli oncoprotein transcriptional activity. hit rate 0.67% among 350,000. AID 651661. A673 NR0B1-luciferase reporter, viability-normalised. inhibition, % at 12.6 µM;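 active = mean inhibition of at least 50% after viability correction, with every replicate also passing that limit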;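 also: firefly luciferase signal divided by Alamar Blue viability fluorescence both relative to DMSO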
LGR2 antag: blocks bursicon-induced cAMP signaling via Drosophila LGR2; HEK293 LGR2, CRE-luciferase, bursicon-stimulated, 4 h; inhibition, % at 9.99 µM; hit rate 0.35% among 380,000;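 active = drop in luminescence signal, shown as inhibition above about 50% in the replicate tests, limit read from the data, passing the limit was not always enough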;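 also: agonist challenge used bursicon conditioned medium at about half maximal strength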
TROY NFkB inh: blocks TROY-dependent signaling in reporter cells. Q293 LMP1-TROYcd NF-kB luciferase reporter, 4 h. hit rate 0.98% among 360,000. inhibition, % at 10 µM;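 active = compounds whose plate-normalised and pattern-corrected inhibition of the luciferase reporter signal at the single screening dose is 50% or more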
TWEAK Fn14 block: blocks TWEAK-Fn14 interaction in a reporter cell assay | TWEAK-stimulated Fn14 reporter cells, luciferase luminescence, 8 h | inhibition, % at 10 µM | hit rate 2% among 360,000 | AID 1159606; in the data active = inhibition above about 50%
PAX8 reporter: inhibitors of PAX8 transcriptional activity in RMG-I cells; RMG-I TPO-luciferase reporter, SteadyGlo, 24 h; hit rate 1.2% among 360,000; inhibition, % at 12.6 µM; AID 652154;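 active = mean replicate inhibition at least 60% with every replicate also reaching 60%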;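 also: luciferase light reporting Pax8 driven TPO promoter activity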
Each line names hits and unclear results; the compound was inactive in the other large screens.

CCOC(=O)c1ccc(-c2cccc(-c3cc(=O)oc4cc(OC)cc(OC)c34)c2)cc1	none (no result: EWS-Fli inh, LGR2 antag, PAX8 reporter)
COc1ccccc1-c1ccc2c(c1)O[C@H](CN(C)Cc1ccc3c(c1)OCO3)[C@@H](C)CN([C@H](C)CO)S2(=O)=O	none (no result: EBV LMP1 NFkB, TROY NFkB inh, TWEAK Fn14 block)
Cn1c(CSc2nc3ccccc3n2C)nc2ccccc21	none (no result: EWS-Fli inh, LGR2 antag)
CNC[C@H]1Oc2c(NC(=O)c3nc4ccccc4s3)cccc2C(=O)N([C@H](C)CO)C[C@@H]1C	EWS-Fli inh 58, PAX8 reporter 61 (no result: EBV LMP1 NFkB, TROY NFkB inh, TWEAK Fn14 block)
N#Cc1c(N)[nH]c2ccc(Sc3ccccc3)cc12	EWS-Fli inh 61
CCOc1ccc(N2C(=O)c3ccccc3NC2(C)CC)cc1 (stereo not drawn)	none
CC(=O)c1ccc(NC(=S)NC(C)c2ccc(Cl)cc2Cl)cc1 (stereo not drawn)	TROY NFkB inh 56.0
COc1ccc(NC(=O)N(C)C[C@@H]2Oc3c(NS(C)(=O)=O)cccc3C(=O)N([C@@H](C)CO)C[C@H]2C)cc1	none (no result: EBV LMP1 NFkB, TROY NFkB inh, TWEAK Fn14 block, PAX8 reporter)
C[C@@H]1CCCCO[C@@H](CN(C)C(=O)Cc2ccccc2)[C@H](C)CN([C@@H](C)CO)C(=O)c2cc(NS(=O)(=O)c3ccccc3)ccc2O1	none (no result: EBV LMP1 NFkB, TROY NFkB inh, TWEAK Fn14 block)
CC(C)=CCc1cc([C@@H]2CC(=O)c3ccc(O)c(CC=C(C)C)c3O2)ccc1O	TWEAK Fn14 block 57.8 (no result: PAX8 reporter)
CNC[C@@H](Cc1ccccc1)NC[C@@H](CC1CCCCC1)NCCCc1ccccc1	LGR2 antag 102.3, PAX8 reporter 74.2
O=C(NC1Cc2ccccc2C1)[C@H]1[C@H](CO)[C@H]2Cn3c(cccc3=O)[C@H]2N1C(=O)C1CC1	none (no result: EBV LMP1 NFkB, TROY NFkB inh, TWEAK Fn14 block, PAX8 reporter)
CCNC(=S)N(Cc1cccs1)Cc1cc2cc(OCC)ccc2[nH]c1=O	TWEAK Fn14 block 76 (no result: EWS-Fli inh)
N#CCC(=O)N1CC2(CC(c3cccc(NC(=O)COc4ccc(Cl)cc4)c3)=NO2)C[C@@H]1C(N)=O (stereo partly drawn)	none
CNC(=O)C[C@H]1CC[C@@H]2[C@@H](COc3ccc(NC(=O)c4cc(F)cc(F)c4)cc3C(=O)N2C)O1	none (no result: EBV LMP1 NFkB, TROY NFkB inh, TWEAK Fn14 block)
Cc1cccc(-c2nnc(NC(=O)c3ccc(Cl)cc3)o2)c1	TWEAK Fn14 block 62 (no result: EWS-Fli inh, LGR2 antag, PAX8 reporter)
COc1cccc2sc3ccc(C#CC4(O)CCCCC4)cc3c(=O)c12	TROY NFkB inh 77
CCOc1ccc(-c2cc(C(=O)Nc3ccc(C)c(NS(C)(=O)=O)c3)[nH]n2)c(C)c1	TWEAK Fn14 block 52 (no result: EBV LMP1 NFkB)
CCNC(=S)N(Cc1ccco1)Cc1cc2cc(OCC)ccc2[nH]c1=O	none
C[C@H]1CN([C@@H](C)CO)C(=O)c2cccc(NC(=O)c3ccncc3)c2O[C@@H]1CN(C)C(=O)Nc1ccc(C(F)(F)F)cc1	none (no result: EBV LMP1 NFkB, TROY NFkB inh, TWEAK Fn14 block)
COc1ccc(S(=O)(=O)N(C)C[C@H]2Oc3c(NC(=O)Nc4ccc(C(F)(F)F)cc4)cccc3C(=O)N([C@@H](C)CO)C[C@H]2C)cc1	PAX8 reporter 106 (no result: EBV LMP1 NFkB, TROY NFkB inh, TWEAK Fn14 block)
C[C@@H]1CN([C@@H](C)CO)C(=O)Cc2cc(NC(=O)Cc3cn(C)c4ccccc34)ccc2O[C@H]1CN(C)Cc1ccc(Oc2ccccc2)cc1	PAX8 reporter 86 (no result: EBV LMP1 NFkB, TROY NFkB inh, TWEAK Fn14 block)
COc1ccc2c3c(n(C)c2c1)[C@H](CO)N(CC1CCCCC1)CC31CN(C(C)=O)C1	none (no result: EBV LMP1 NFkB, TROY NFkB inh, TWEAK Fn14 block, PAX8 reporter)
CC12CCC(C(=O)Nc3ccc4c(c3)OCCO4)(OC1=O)C2(C)C (stereo not drawn)	TROY NFkB inh 70, TWEAK Fn14 block 83 (no result: EWS-Fli inh, LGR2 antag)
CCOc1ccc(C(C)=O)cc1COc1cccnc1[N+](=O)[O-]	EBV LMP1 NFkB 50.8, TROY NFkB inh 60.2 (no result: EWS-Fli inh)
C[C@H]1CN([C@@H](C)CO)C(=O)c2cc(NC(=O)c3ccncc3)ccc2O[C@@H]1CN(C)C(=O)Nc1ccc(C(F)(F)F)cc1	none (no result: EBV LMP1 NFkB, TROY NFkB inh, TWEAK Fn14 block)
OC(c1cc(C(F)(F)F)nc2c(C(F)(F)F)cccc12)C1CCCCN1 (stereo not drawn)	EWS-Fli inh 59, LGR2 antag 70
CNC(=O)C[C@H]1CC[C@H]2[C@@H](COc3ccc(NC(=O)Nc4ccccc4F)cc3C(=O)N2C)O1	none (no result: EBV LMP1 NFkB, TROY NFkB inh, TWEAK Fn14 block)
Nc1nc(Nc2ccccc2)nc2ccccc12	none (no result: EWS-Fli inh, LGR2 antag)
C[C@H](CO)N1C[C@H](C)[C@H](CN(C)Cc2cccnc2)Oc2cc(C3=CCCC3)ccc2S1(=O)=O	none (no result: EBV LMP1 NFkB, TROY NFkB inh, TWEAK Fn14 block)
CN1/C(=C\C(=S)NC(=O)c2ccc([N+](=O)[O-])cc2)C(C)(C)c2ccccc21	TWEAK Fn14 block 58 (no result: EWS-Fli inh)
CC(=O)NNc1ncnc2c1cnn2-c1ccc(C)c(Cl)c1	TROY NFkB inh 61, TWEAK Fn14 block 73
CC(C)NC(=O)NCC[C@@H]1CC[C@@H](NS(=O)(=O)c2ccccc2)[C@H](CO)O1	none (no result: EBV LMP1 NFkB, TROY NFkB inh, TWEAK Fn14 block, PAX8 reporter)
COc1ccc(C(C)=O)cc1COc1cccnc1[N+](=O)[O-]	none
O=[N+]([O-])c1c(Nc2ccc(O)cc2)cc(Cl)c2nonc12	EWS-Fli inh 60.8, TROY NFkB inh 83.1, TWEAK Fn14 block 67.4, PAX8 reporter 112.9
